Compounds without any hit were thinned out: in the full panel of roughly 83,000, 20% have a hit.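 A percent growth of 40 corresponds to 60% growth inhibition; 0 means no net growth; -100 means all cells died. Active threshold: below 10.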 Unmarked numbers belong to inactive results. Active and inactive are the calls of the source.
How the values were obtained:
Test in all cases: NCI-60 one-dose screen, 48 h (100 = growth as untreated, 0 = no growth, -100 = all killed)
Conditions in all cases: 10 µM unless noted
NCI/ADR-RES ovarian = tested on: NCI/ADR-RES ovarian
T-47D breast = tested on: T-47D breast
BT-549 breast = tested on: BT-549 breast
MDA-MB-435 melanoma = tested on: MDA-MB-435 melanoma
SW-620 colon = tested on: SW-620 colon
MCF7 breast = tested on: MCF7 breast
HCT-116 colon = tested on: HCT-116 colon
HCC-2998 colon = tested on: HCC-2998 colon
KM12 colon = tested on: KM12 colon

Row | SMILES | growth (NCI/ADR-RES ovarian) | growth (T-47D breast) | growth (BT-549 breast) | growth (MDA-MB-435 melanoma) | growth (SW-620 colon) | growth (MCF7 breast) | growth (HCT-116 colon) | growth (HCC-2998 colon) | growth (KM12 colon)
1 | CNC(=O)Oc1cccc(C(F)(F)F)c1 | 109% | 98.9% | 108% | 126% | 104% | 109% | 107% | 113% | 
2 | COc1ccc(/C=C\c2cc(OC)c(OC)c(OC)c2)c(NS(=O)(=O)c2ccc(C)cc2)c1O | 7.57% (active) | 96.4% | 30.6% | -33.1% (active) | 24.9% | 14.3% | 8.54% (active) | 18.7% | 
3 | c1ccc(CSC(c2ccccc2)c2ccccc2)cc1 | 106% | 117% | 116% | 114% | 103% | 124% | 89.8% | 107% | 
4 | c1ccc(Nc2nc(-c3ccccc3)c[se]2)cc1 | 97.3% | 6.3% (active) | 87.4% | 104% | 98.8% | 61% | 86.3% | 86.5% | 
5 | C/C1=C/C(=O)O[C@@H]2C[C@@H](CC[C@H](C)/C=C\C=C\CC1)O[C@@](O)([C@@H]1CSC(=O)N1CO)C2 | 47.6% | 56.8% | -13.3% (active) | 32% | 53.2% | 56.8% | 27.2% | 34.7% | 
6 | CC12CCC3C(CCC4Cc5[nH]c6ccccc6c5CC43C)C1CCC2O (stereo not given) | 38.4% | 29.2% | 60.4% | -25.2% (active) | 11.5% | 5.13% (active) | 23.3% |  | 
7 | CCOP(=O)(NC[C@H]1O[C@](O)(CO)[C@@H](O)[C@@H]1O)OCC | 100% | 98.1% | 87.1% | 106% | 104% | 95.1% | 95.6% | 103% | 99.3%
8 | Fc1cccc(NCOOC2(OOCNc3cccc(F)c3)CCCCC2)c1 | 77.8% | 86.8% | 102% | 101% | 104% | 88.8% | 87.3% | 105% | 94.6%
9 | Clc1ccc(N2COOC3(OOC2)C2CC4CC(C2)CC3C4)cc1 | -13.3% (active) | 49.1% | 68.7% | 53.1% | 75.3% | 71.7% | 50.4% | 102% | 36%
10 | N/C(=N\N=C\c1ccc(-c2ccccc2)cc1)N[N+](=O)[O-] | 19.4% | 36.1% | 52% | -27.4% (active) | 20.7% | 13.6% | 28.7% | 60.9% | 32.1%
11 | COc1cc(C=C2c3ccccc3C(=O)c3ccccc32)ccc1OCCCCOc1cc2c(cc1OC)C(=O)N1CCCC1C=N2 (stereo not given) | 6.1% (active) | -30% (active) | -40.2% (active) | -57.6% (active) | -84.4% (active) | -77.1% (active) | -85.3% (active) | -94.4% (active) | -85.7% (active)
12 | CN(C)CCCOc1ccc2c(c1)c(C(=O)C(=O)NCCO)cn2Cc1ccccc1 | 108% | 95.2% | 98.4% | 103% | 105% | 91.5% | 98.7% | 115% | 104%
13 | COc1ccc(NC([Se])=NC23CC4CC(CC(C4)C2)C3)cc1 | 1.9% (active) | -11.7% (active) | 11.3% | 20% | 2.24% (active) | 11.4% | 1.65% (active) | 14.6% | 5.4% (active)
14 | c1ccc(COc2ccc3[nH]cc(CCN(Cc4ccccc4)Cc4ccccc4)c3c2)cc1 | 91.4% | 62.9% | 103% | 102% | 90.5% | 79.3% | 60.3% | 99.7% | 88%
15 | COP(=S)(N1CC1)N1CC1 | 103% | 94.8% | 118% | 105% | 103% | 102% | 109% | 105% | 116%
16 | NC(=S)c1cn(C2OC(CO)C(O)C2O)c2ncnc(N)c12 (stereo not given) | -25.8% (active) | -16.9% (active) | -43.1% (active) | -40.5% (active) | -27.6% (active) | 2.36% (active) | -16.3% (active) | -44.8% (active) | -14.9% (active)
17 | COC(=O)[C@@]1(C)CC[C@]2(C)CC[C@]3(C)C4=CC=C5C(=CC(=O)C(O)=C5C)[C@]4(C)CC[C@@]3(C)[C@@H]2C1 | -59.8% (active) | -57.1% (active) | -95.2% (active) | -90.8% (active) | -83% (active) | -69.1% (active) | -96.4% (active) | -69.5% (active) | -63.1% (active)
18 | C/C(=C\c1ccn(-c2ccccc2N)n1)[C@@H]1C[C@@H]2O[C@]2(C)CCC[C@H](C)[C@H](O)[C@@H](C)C(=O)C(C)(C)[C@@H](O)CC(=O)O1 | -4.02% (active) | 36.4% | 15% | -46.6% (active) | 38.3% | 18.6% | 12.1% | 3.48% (active) | 14.6%
19 | O=C1Nc2ccccc2C2c3cccn3-c3ccccc3CN12 (stereo not given) | 20.9% | 27.7% | 50.7% | -15% (active) | 24.5% | 38.8% | 41.7% | 71.1% | 30.3%
20 | CC[C@H](C)[C@H](NC(=O)C12CC(NC(C)=O)(C1)C2)C(=O)N(C)[C@H](C[C@@H](OC(C)=O)c1nc(C(=O)N[C@@H](Cc2ccccc2)C[C@H](C)C(=O)OC)cs1)C(C)C | 80.5% | 50.1% | 4.76% (active) | -59% (active) | 23.7% | 15.7% | 3.73% (active) | 24.8% | 12.5%
21 | CC(=O)c1ccc(C(=O)NCC2CCC3(CC2)OOC2(CCCCC2)OO3)cc1 | 17.4% | 53.9% | 91.9% | 88% | 22.1% | 81.7% | 79% | 108% | 69.7%
22 | CCN(CC)CCOC(=O)C(OC(C)C)(c1ccccc1)c1ccccc1 | 100% | 93.8% | 96.6% | 103% | 91.5% | 95.3% | 78.4% | 108% | 101%
23 | CC(CC1CCCCC1)NCc1ccccc1 (stereo not given) | 93.7% | 102% | 97.7% | 103% | 94% | 96.4% | 96.6% | 95.3% | 101%
24 | C#Cc1ccc2c(c1)C(c1ccccc1F)=NCC(=O)N2C | 16.6% | 40.9% | 47.2% | 10.2% | 30.3% | 19.7% | 17.3% | 65.2% | 27.8%
25 | COC(=O)[C@@H](C)C[C@H](Cc1ccccc1)NC(=O)c1csc(CC[C@H](C(C)C)N(C)C(=O)[C@@H](NC(=O)[C@H]2CCCCN2C)C(C)C)n1 | 53.1% | 56.8% | 7.17% (active) | -48.6% (active) | 30.6% | 20.3% | 3.72% (active) | 24.5% | 16.2%
26 | COC(=O)[C@@H](C)C[C@H](Cc1ccccc1)NC(=O)c1csc([C@@H](C[C@H](C(C)C)N(C)C(=O)[C@@H](NC(=O)[C@H]2CCCCN2C)C(C)C)OC(C)=O)n1 | 5.63% (active) | 54.7% | -20.5% (active) | -54.7% (active) | 22.9% | 19.6% | -21.2% (active) | 12.9% | 4.46% (active)
27 | CN1CC(=O)N(O)C1(C)c1cccnc1 (stereo not given) | 104% | 93.4% | 95.7% | 97.4% | 111% | 98.7% | 102% | 98.7% | 108%
28 | O=C(NCCN1CC1)C(=O)NCCN1CC1 | 79.5% | 88.2% | 88.7% | 106% | 84.7% | 65.8% | 87.9% | 89.1% | 97.8%
